HT1080 IDH1KD tx – toxicity to HT-1080 IDH1 knockdown cells (counter line). Potency, µM (top dose mostly 46.1 µM), without a hit: at the top dose activity, negative = toxicity, usual class: cytotoxic. HT-1080 IDH1 knockdown viability, ATP luminescence, 48 h. 360,000 compounds, 2% hits;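 note: potency is the fitted concentration of half-maximal effect; 0% = DMSO wells and -100% = cell-free medium wells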
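% activity derives from luminescence (CellTiter-Glo), normalised to DMSO and no-cell wells. HT-1080-IDH1KD cells, 750/well, had 48 h compound exposure at 37 °C.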
HT1080NT lethal – kills 2HG-producing HT-1080-NT fibrosarcoma cells; HT-1080-NT fibrosarcoma viability, CellTiter-Glo ATP luminescence, 48 h; Potency, µM (series often up to 46.1 µM), inactives show top-dose activity, negative = less viability, hits mostly cytotoxic; 360,000 compounds, 1.6% hits; AID 686970;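 note: NT is the 2HG producing partner of a matched IDH1 knockdown line; potency is the fitted concentration of half-maximal effect; 0% = DMSO-treated cells and -100% = media-only wells without cells; nearly all actives have a fitted effect of over 55% in size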
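750 cells/well, RPMI + 5% FBS; 2 h settle, compound pin-transfer, 48 h at 37 degrees C. CellTiter-Glo 10 min RT, luminescence. Normalized to DMSO and media-only wells.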
IL1B secr inh – inhibitors of inflammasome signaling (IL-1 beta secretion); activity change, % at 57.5 µM; 360,000 compounds, 4.7% hits; THP-1 LPS/ATP IL-1B secretion, AlphaLISA, 16 h; active compounds read low; in the data active = activity change below about -50%; inconclusive = mostly about -30% to -49%
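THP-1 cells pretreated 1 hr with compounds (up to 57.5 uM final), then stimulated with LPS (250 ng/mL final) plus ATP (1.25 mM final); secreted IL-1B measured by AlphaLISA after 16 hr, decreased signal indicating inhibition.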
DT40 TDP1 no CPT – qHTS for Inhibitors of human tyrosyl-DNA phosphodiesterase 1 (TDP1): qHTS in cells in absence of CPT; AID 686978, 2013; DT40 Tdp1-/- hTDP1 cells, no CPT, ATP luminescence, 48 h; Potency, µM (titrated, usually from 46.2 µM), for the others: top-dose activity change, negative = growth inhibition, usual class: inhibitors; 420,000 compounds, 15% hits; note: potency is the fitted concentration of half-maximal effect; nearly all actives have a fitted effect of over 55% in size
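Growth kinetics read by CellTiter-Glo luminescence after ≥48 hr at 37 °C. Cells: DT40 Tdp1-/- stably carrying human TDP1, 400 per well, compound exposure in the absence of CPT (DMSO vehicle).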
TDP1 cell CPT – growth inhibition of DT40 Tdp1-/-;hTDP1 cells with camptothecin (screen for TDP1 inhibitors) | chicken DT40 Tdp1-/-;hTDP1 cells + 20 nM CPT, ATP luminescence, 48 h | Potency, µM (doses to about 46.2 µM), for inactives: top-dose activity change, negative = growth inhibition, most hits filed as inhibitors | 420,000 compounds, 12% hits; note: potency is the fitted concentration of half-maximal effect; nearly all actives have a fitted effect of over 55% in size
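Cell growth measured by CellTiter-Glo luminescence after a minimum 48 h, 37 C compound exposure with 20 nM CPT in Tdp1-knockout DT40 cells stably expressing hTDP1, seeded 400/well; qHTS titration format.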
* hit, by the source's call; ? = inconclusive; / = no result shown; [ ] = another dose, or the depositor's remark. Sampled rows, rich in hits. Any-hit rate of the full collection: about 19%. Unless noted, calls come from the whole dose curve; as a rule, active = well fitted curve in the direction sought with a large enough effect; inconclusive = small, poorly fitted or top-dose-only effect, or another doubt; inactive = no such curve, though single readings can be large; an effect the other way counts as inactive or inconclusive. Unless noted, % is set by controls: 0 for no effect and ±100 for the full control effect.

SMILES	HT1080 IDH1KD tx	HT1080NT lethal	IL1B secr inh	DT40 TDP1 no CPT	TDP1 cell CPT
Cc1ccc(-c2nnc(Nc3ccc(Cl)c(Cl)c3)c3ccccc23)cc1S(=O)(=O)NCCO	/	/	/	18µM*	18µM*
COc1cccc(C(=O)OCC(=O)Nc2sc3c(c2C(N)=O)CCC3)c1O	-2%	3%[9.24 µM]	23	0%	-21%
Cc1ccc(N(C(C)C(=O)N2CCCCC2)S(C)(=O)=O)cc1C (stereo not drawn)	1%	8%	12	-20%	-3%
COc1ccc(C)cc1S(=O)(=O)N(CC(=O)Nc1cccc([N+](=O)[O-])c1)c1ccc(C)c(C)c1	-2%	-2%	-3	?	16µM*
COc1ccc(-c2nc3scc(CCNC(=O)c4cc(OC)cc(OC)c4)n3n2)cc1	/	/	/	21µM*	?
N=C(C[C@@H](O)COc1ccccc1-c1ccccc1)N1CCCCC1	/	/	/	3.8µM*	3µM*
O=C(COC(=O)C1(c2ccccc2F)CCCC1)NCc1cccs1	-1%	-11%	?	23µM*	?
O=C(NCc1ccco1)c1ccc2nc([C@@H]3O[C@H](CO)[C@H](O)[C@H](O)[C@H]3O)[nH]c2c1	7%	18%	21	1%	9%
COC(=O)C1=C(C)NC(=O)CC1c1cc2c(cc1Br)OCO2 (stereo not drawn)	5%	4%	21	-24%	-9%
CC(C)CCn1c(N2CCCC2)nc2c1c(=O)n(C)c(=O)n2C	-7%	-3%	43	21µM*	?
Cc1nn(C)c2c1c(C(F)(F)F)cc(=O)n2C(C)C(=O)NCCc1ccccc1 (stereo not drawn)	/	/	/	-83%	0.18µM*
CC(C)(C)OC(=O)N1CCC(c2c(C(=O)Nc3ccc4c(c3)OCCO4)cnn2-c2ccc(F)cc2)CC1	/	/	/	18µM*	?
COc1ccc(C=C2CS(=O)(=O)CC(=Cc3ccc(OC)cc3)C2=O)cc1	3.7µM*	?	-107*	1.3µM*	1.8µM*
CCc1nnc(NC(=O)c2nc(S(=O)(=O)Cc3ccc(C)cc3)ncc2Cl)s1	15µM*	18µM*	-102*	21µM*	16µM*
CCc1ccccc1Oc1nc(NC(C)C)nc2ccsc12	-15%	0%	41	?	?
CCOC(=O)c1cccc(NC(=O)c2ccccc2C)c1	0%	3%	-5	?	-2%
Cc1ccccc1OCc1nnc(SCC(=O)Nc2ccc3c(c2)OCO3)n1C	7%	?	0	-12%	4%
CN1CCN(CCCNC(=O)Nc2ccc([N+](=O)[O-])cc2)CC1	-11%	2%	32	7%	8%
O=C(Nc1ccccc1NC(=O)c1c(F)c(F)c(F)c(F)c1F)c1c(F)c(F)c(F)c(F)c1F	?	?	-108*	-23%	-7%
O=C1c2ccccc2C(=O)C1c1ccncc1	-2%	-5%	-21	23µM*	?
CCCCc1c(-c2ccccc2Br)ncn1CCc1ccccc1OC	?	?	-79*	21µM*	15µM*
O=C(N/N=C/c1cccc([N+](=O)[O-])c1)C1COc2ccccc2O1 (stereo not drawn)	-3%	-6%	-3	-16%	24%
CCCCN(C(=O)COC(=O)CSc1ccc([N+](=O)[O-])cc1)c1c(N)n(CCC)c(=O)[nH]c1=O	-2%	-4%	21	-5%	3%
CCOC(=O)c1ccc(N2C(=O)C=CC2=O)cc1	-12%	?	-89*	1µM*	0.82µM*
CCOC(=O)C1=CCN(S(=O)(=O)c2ccc(C)cc2)C1c1ccc(CC)cc1 (stereo not drawn)	?	?	0	18µM*	?
SMILES	HT1080 IDH1KD tx	HT1080NT lethal	IL1B secr inh	DT40 TDP1 no CPT	TDP1 cell CPT
CCc1nc2c(OCc3c(C)noc3C)cccn2c1N(C)C(=O)C(C)C	12%	17%	6	?	?
Cc1ccc(NC(=O)c2ccco2)nc1	-18%	-15%	20	-26%	-30%
c1ccc(OCCCCn2cnc3ccccc32)cc1	?	-5%	-20	18µM*	?
COc1ccc(/C(C)=N/OC/C(O)=C(\C#N)c2nc3ccccc3[nH]2)cc1OC	1%	?	24	16µM*	?
Cc1cc(C)c(NC(=O)Cn2c(=O)n(Cc3ccc4c(c3)OCO4)c(=O)c3ccccc32)c(C)c1	/	/	/	?	-27%
OC[C@@H]1CN(Cc2ccc(Cl)cc2)C[C@H](n2cnc3c(N4CCOCC4)ncnc32)O1	3%	?	20	-17%	?
Cc1cccc(C(=O)N2c3ncnn3C3(CCCCC3)[C@@H]3CCCC[C@@H]32)c1	/	/	/	23µM*	?
O=C(CN1CCN(C/C=C/c2ccccc2)CC1)NCc1ccc(Cl)cc1	?	?	-5	4.6µM*	5.8µM*
O=C(Cn1ccc2ccccc2c1=O)NCCC(=O)N1CCN(c2cccc(Cl)c2)CC1	-12%	-7%	6	?	15µM*
CN(C)c1ccc(NC(=O)c2ccc(N3CCOCC3)nc2)cc1	-6%	-9%	?	?	?
COc1ccccc1NC(=O)c1c(Nc2ccccc2F)sc(C(=O)Nc2cccc(Cl)c2)c1N	?	15µM*	?	26µM*	?
COc1ccc(-c2nc(CS(=O)CC(=O)NC3CCC(C)CC3)c(C)o2)cc1OC (stereo not drawn)	-6%	-1%	?	-17%	?
CCCCCCCCO	6%	29%	18	3%	8%
Cc1ccccc1C(=O)N/N=C/c1ccccn1	?	-21%	14	?	?
CCCCc1ccc(NC(=O)N[C@H](C(=O)O)C(C)CC)cc1 (stereo partly drawn)	14%	15%	17	10µM*	?
C=CC[n+]1c(/C=C2\C=Cc3cc(C)ccc3N2CC)ccc2ccccc21	13µM*	?	-88*	0.073µM*	0.18µM*
CCN(CC)C(=O)OCc1c(-c2cccc(OC)c2)ncc2ccccc12	-3%	0%	-8	?	-21%
O=C(NNC(=S)Nc1ccc(Cl)cc1)c1ccccc1	-2%	-16%	16	?	-52%
CCC(C)Nc1nc(-c2cccc(OC)c2O)nc2ccccc12 (stereo not drawn)	?	?	-74*	?	?
O=C(c1ccc(C(F)(F)F)cc1)N1CCN(S(=O)(=O)c2ccc3c(c2)OCCCO3)CC1	-5%	-1%	0	?	?

Screens from PubChem BioAssay.
